Reference: PubChem BioAssay (NCI)
The panel holds about 83,000 compounds, 20% with a hit somewhere; the sample as a whole holds those more often.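 Testing used 96-well plates and a 48-hour single-concentration exposure. Example: -40 means 40% of the starting cells died.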 Unmarked numbers belong to inactive results. Activity calls are given as the source filed them. The calls were made as follows: active = growth percent below 10; inactive = the rest.

test system: IGROV1 ovarian; assay: NCI-60 one-dose screen, 48 h (100 = growth as untreated, 0 = no growth, -100 = all killed); conditions: 10 µM unless noted

| Structure (SMILES) | growth |
| --- | --- |
| COc1ccc(C2C3CCc4ccccc4C3=NN2C(=O)c2cc(OC)c(OC)c(OC)c2)cc1O (centres undefined) | 46.6% |
| CCOC(=O)c1ccc(NC(=O)NC2=NCCS2)cc1 | 21.5% |
| CC(C)COC(=O)NC(C)(C)C | 107% |
| Cn1c(=O)c2[nH]c(Cc3ccc4c(c3)OCO4)nc2n(C)c1=O | 106% |
| Nc1nc(N)c2c(n1)NC(c1sc(Cl)nc1Cl)CC(c1ccc3c(c1)OCO3)=N2 (centres undefined) | 34.2% |
| Cc1ccccc1N1C(c2ccccc2)=NNC12C=CC(=O)c1c(O)cccc12 (centres undefined) | 93.2% |
| Nc1nc(N)c2c(n1)NC(c1sc(Cl)nc1Cl)CC(c1ccccc1)=N2 (centres undefined) | 50.5% |
| C=C1NC(=O)C(C(C)CC)NC(=O)C2CSCC(NC(=O)CCC(=O)O)C(=O)NC(Cc3ccccc3)C(=O)NC(C)C(=O)NC(CC(C)CC)C(=O)NC(C(=O)NC(Cc3ccccc3)C(=O)N3CCCC3C(=O)N2)C(C)OC(=O)C(CO)NC(=O)C(C(O)COC)N(C)C(=O)C(C(C)C)NC(=O)C(CC(C)CC)NC1=O (centres undefined) | 30.9% [6 µM] |
| Cc1nc2c(-c3cnc(N)nc3)nc(N3CCOCC3)nc2n1C(C)C | -24.7% (active) |
| C=CC[C@]1(O)CC[C@H]2[C@@H]3CCc4cc(O)ccc4[C@H]3CC[C@@]21C | 109% |
| COS(=O)(=O)CCN(CCOS(C)(=O)=O)S(C)(=O)=O | 105% |
| Cc1nc2ccc(Nc3nc(NCCN4CCOCC4)nc(Nc4ccc(F)cc4)n3)cc2n1Cc1ccccc1 | 69% |
| COC1CC(N)C2OC(c3ccccc3)OCC2O1 (centres undefined) | 110% |
| COc1ccc2[nH]cc(C(c3ccc(Cl)cc3)N3CCCC3)c2c1 (centres undefined) | 83.2% |
| CCOP(=O)(O)OP(=O)(O)OCC | 97.3% |
| COc1cccc(/C=N/N=C(N)N)c1 | 107% |
| COc1ccc(C2CC(c3ccc(Nc4ccnc5cc(Cl)ccc45)cc3)=NN2c2ccccc2)cc1 (centres undefined) | 113% |
| CC1=C(O)C(=O)C(c2c(C)cc(C)c(Br)c2C)=C(O)C1=O | 46.3% |
| FC(F)(F)C1=NNC(c2ccc3ccccc3c2)=NN1 | 103% |
| NC(N)=N/N=C\c1ccc(OCc2ccccc2)cc1 | 77.7% |

| Structure (SMILES) | growth |
| --- | --- |
| COc1ccc(NC(=O)C2c3ccccc3C(=O)N(CC(C)C)C2c2cccs2)cc1 (centres undefined) | 117% |
| NC(N)=N/N=C\c1cccc(OCc2ccccc2)c1 | 74.7% |
| CS(=O)(=O)Nc1cc(-c2cc3ncc(C#N)c(Nc4ccc(Oc5ccccc5)c(Cl)c4)c3s2)cnc1Cl | 11% |
| Cc1ccc(NC(=O)c2nc(S(C)(=O)=O)oc2-c2ccc(F)cc2)cc1Nc1ccc2ncn(C)c(=O)c2c1 | 61.4% |
| CC(=O)[C@H]1CC[C@H]2[C@@H]3CC[C@H]4CC=CC[C@]4(C)[C@H]3CC[C@]12C | 93.9% |
| COc1cccc(NC(=O)[C@H](C(C)C)n2c(=O)[nH]c3ccccc3c2=O)c1 | 113% |
| CC(C)N1CCN(c2ccncc2S(=O)(=O)N2CCN(C)CC2)CC1 | 119% |
| [O-]/[N+](=C\c1ccccc1)CC1(O)CCCCC1 | 125% |
| CCc1ccc(-c2ccc(NC3CCCCCC3)nn2)cc1S(N)(=O)=O | 110% |
| C[C@@H]1C[C@H](N)C[C@H](c2ccncc2NC(=O)c2ccc(F)c(-c3c(F)cccc3F)n2)C1 | 46.5% |
| COC(=O)C(CCC(=O)CCl)N1C(=O)c2ccccc2C1=O (centres undefined) | 27.2% |
| CCCCCCCCCCCCCCC(C(=O)OCC)C(=O)OCC | 103% |
| O=C(Nc1ccc2[nH]c3ccccc3c2c1)c1ccccc1Cl | 50.1% |
| CN(C)c1ccc(/C=C(\C#N)c2nc3ccccc3n2C)cc1 | 32.3% |
| O=C(CS)OCC(COC(=O)CS)(COC(=O)CS)COC(=O)CS | 94.4% |
| C#CC[C@@H]1C[C@]2(C)[C@H]3CC=C4[C@H]5[C@@H](C)[C@H](C)CC[C@]5(C(=O)NCCCCN)CC[C@@]4(C)[C@]3(C)CC[C@H]2C(C)(C)[C@H]1OC(C)=O | 74.8% |
| CC(=O)N1N=C(c2ccc(C)cc2)CC1c1cn(-c2ccccc2)nc1-c1cccc(Nc2ccnc3cc(Cl)ccc23)c1 (centres undefined) | 48.9% |
| CCN(CC)CCC(CNc1ccnc2cc(Cl)ccc12)c1ccc(O)cc1 (centres undefined) | 78.1% |
| CNC(=O)c1ccccc1Sc1ccc2c(/C=C/c3ccccn3)n[nH]c2c1 | 23.1% |
